Source: PubChem BioAssay (Tox21)
Inconclusive results are not listed. Activity calls are given as the source filed them. Calls follow the shape of the dose curve; as a rule, active = well fitted curve in the direction sought with a large enough effect in the repeat runs; inconclusive = weak or mixed curves; inactive = no such curve, though single readings can be large; an effect the other way counts as inactive or inconclusive.

Legend:
[1] = A CellTox Green Cytotoxicity Assay to monitor cytotoxicity in HEK293 cells - 40 hour (AID 1224871); also: nearly all actives have a fitted effect of over 45% in size
Summary of the method: (§1)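 Tox21 screen in HEK293: membrane-impermeant cyanine dye fluoresces on binding dead-cell DNA; compound pinned 5 h post-seeding, plates held at 37 C, signal read repeatedly through 40 h.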

[2] = qHTS RealTime-Glo MT Cell Viability Assay in HEK293 cells - 16 hour (AID 1224872); also: top concentration of the series differs between compounds; nearly all actives have a fitted effect of over 50% in size
Summary of the method: (§2)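 Viability tracked continuously by luminescence as live cells reduce a prosubstrate for NanoLuc; HEK293 cells preincubated 5 h, compound-treated at 37 C, and read at 0, 8, 16, 24, 32 and 40 h.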

[3] = qHTS RealTime-Glo MT Cell Viability Assay in HepG2 cells - 8 hour (AID 1224873); also: nearly all actives have a fitted effect of over 55% in size
Summary of the method: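 HepG2 cells mixed with RealTime-Glo MT reagents (NanoLuc plus cell-permeant prosubstrate) were seeded at 600 cells/well, incubated 5 h at 37 C/5% CO2, then pinned with compounds in DMSO; nonlytic luminescence tracked viability during 40 h treatment.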

[4] = qHTS RealTime-Glo MT Cell Viability Assay in HEK293 cells - 40 hour (AID 1224874); details: RealTime-Glo luminescence; max response: stronger effect = lower value; also: nearly all actives have a fitted effect of over 50% in size; also: potency is read from the fitted curve at half-maximal effect
Summary of the method: (§3)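 HEK293 + NanoLuc + prosubstrate, 600 cells/well; 5 h, 37 C/5% CO2; compound 23 nL in DMSO by pintool; 37 C; luminescence read at 0, 8, 16, 24, 32 and 40 h time points.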

[5] = A CellTox Green Cytotoxicity Assay to monitor cytotoxicity in HEK293 cells - 24 hour (AID 1224875); also: series mostly up to about 77 µM; nearly all actives have a fitted effect of over 45% in size
Summary of the method: as §1

[6] = A CellTox Green Cytotoxicity Assay to monitor cytotoxicity in HepG2 cells - 16 hour (AID 1224876); also: nearly all actives have a fitted effect of over 45% in size
Summary of the method: (§4)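 Measurements at 0, 8, 16, 24, 32 and 40 h of treatment captured CellTox Green fluorescence in HepG2 cells that had been co-plated with reagent and preincubated 5 h at 37 C/5% CO2.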

[7] = qHTS RealTime-Glo MT Cell Viability Assay in HepG2 cells - 32 hour (AID 1224877); also: nearly all actives have a fitted effect of over 55% in size
Summary of the method: (§5)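 Viability was tracked continuously by NanoLuc luminescence from prosubstrate reduced by living HepG2 cells, at successive time points over 40 h of compound exposure. Cells with reagent were preincubated 5 h at 37 °C before compound addition.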

[8] = A CellTox Green Cytotoxicity Assay to monitor cytotoxicity in HepG2 cells - 24 hour (AID 1224878); also: nearly all actives have a fitted effect of over 45% in size
Summary of the method: as §4

[9] = A CellTox Green Cytotoxicity Assay to monitor cytotoxicity in HepG2 cells - 40 hour (AID 1224879); also: nearly all actives have a fitted effect of over 40% in size
Summary of the method: as §4

[10] = qHTS RealTime-Glo MT Cell Viability Assay in HEK293 cells - 0 hour (AID 1224880)
Summary of the method: as §3

[11] = A CellTox Green Cytotoxicity Assay to monitor cytotoxicity in HEK293 cells - 32 hour (AID 1224881); also: nearly all actives have a fitted effect of over 40% in size
Summary of the method: as §1

[12] = A CellTox Green Cytotoxicity Assay to monitor cytotoxicity in HepG2 cells - 0 hour (AID 1224882); also: nearly all actives have a fitted effect of over 35% in size
Summary of the method: as §4

[13] = A CellTox Green Cytotoxicity Assay to monitor cytotoxicity in HepG2 cells - 32 hour (AID 1224883); also: nearly all actives have a fitted effect of over 50% in size
Summary of the method: as §4

[14] = A CellTox Green Cytotoxicity Assay to monitor cytotoxicity in HEK293 cells - 8 hour (AID 1224884); also: nearly all actives have a fitted effect of over 35% in size
Summary of the method: as §1

[15] = qHTS RealTime-Glo MT Cell Viability Assay in HepG2 cells - 16 hour (AID 1224885); also: nearly all actives have a fitted effect of over 50% in size
Summary of the method: as §5

[16] = qHTS RealTime-Glo MT Cell Viability Assay in HEK293 cells - 24 hour (AID 1224886)
Summary of the method: as §2

[17] = qHTS RealTime-Glo MT Cell Viability Assay in HEK293 cells - 8 hour (AID 1224887)
Summary of the method: as §3

[18] = A CellTox Green Cytotoxicity Assay to monitor cytotoxicity in HEK293 cells - 16 hour (AID 1224888); also: nearly all actives have a fitted effect of over 35% in size
Summary of the method: as §1

[19] = qHTS RealTime-Glo MT Cell Viability Assay in HepG2 cells - 0 hour (AID 1224889); also: nearly all actives have a fitted effect of over 50% in size
Summary of the method: as §5

[20] = A CellTox Green Cytotoxicity Assay to monitor cytotoxicity in HepG2 cells - 8 hour (AID 1224890); also: nearly all actives have a fitted effect of over 45% in size
Summary of the method: as §4
% is scaled to controls: 0 for no effect and ±100 for the full control effect.

CCCC/C=C/C=C\C=O
inactive: Potency [1] | Potency [2] | outcome [3] | max response [4] 0.84% | outcome [5] | outcome [6] | outcome [7] | outcome [8] | Potency [9] | Potency [10] | Potency [11] | outcome [12] | Potency [13] | Potency [14] | outcome [15] | Potency [16] | Potency [17] | outcome [18] | Potency [19] | outcome [20]

CCCCCCCCCCCCCC
inactive: Potency [1] | Potency [2] | outcome [3] | max response [4] 3.06% | outcome [5] | outcome [6] | outcome [7] | outcome [8] | Potency [9] | Potency [10] | Potency [11] | outcome [12] | Potency [13] | Potency [14] | outcome [15] | Potency [16] | Potency [17] | outcome [18] | Potency [19] | outcome [20]

CC(=O)N[C@@H](CCC(=O)O)C(=O)O
inactive: Potency [1] | Potency [2] | outcome [3] | max response [4] 1.63% | outcome [5] | outcome [6] | outcome [7] | outcome [8] | Potency [9] | Potency [10] | Potency [11] | outcome [12] | Potency [13] | Potency [14] | outcome [15] | Potency [16] | Potency [17] | outcome [18] | Potency [19] | outcome [20]

Cc1cccc(C)c1NC(=O)c1ccccc1C(=O)O
inactive: Potency [1] | Potency [2] | outcome [3] | max response [4] 2.81% | outcome [5] | outcome [6] | outcome [7] | outcome [8] | Potency [9] | Potency [10] | Potency [11] | outcome [12] | Potency [13] | Potency [14] | outcome [15] | Potency [16] | Potency [17] | outcome [18] | Potency [19] | outcome [20]

COCCc1ccc(OCC2CO2)cc1 (stereo not given)
inactive: Potency [1] | Potency [2] | outcome [3] | max response [4] 13.1% | outcome [5] | outcome [6] | outcome [7] | outcome [8] | Potency [9] | Potency [10] | Potency [11] | outcome [12] | Potency [13] | Potency [14] | outcome [15] | Potency [16] | Potency [17] | outcome [18] | Potency [19] | outcome [20]

CC/C=C\CC1=C(C)CCC1=O
inactive: Potency [1] | Potency [2] | outcome [3] | max response [4] 0.983% | outcome [5] | outcome [6] | outcome [7] | outcome [8] | Potency [9] | Potency [10] | Potency [11] | outcome [12] | Potency [13] | Potency [14] | outcome [15] | Potency [16] | Potency [17] | outcome [18] | Potency [19] | outcome [20]

COC(=O)CCCCCCCC(=O)OC
inactive: Potency [1] | Potency [2] | outcome [3] | max response [4] 11.9% | outcome [5] | outcome [6] | outcome [7] | outcome [8] | Potency [9] | Potency [10] | Potency [11] | outcome [12] | Potency [13] | Potency [14] | outcome [15] | Potency [16] | Potency [17] | outcome [18] | Potency [19] | outcome [20]

O=C(NCCN1CCOCC1)c1ccc(Cl)cc1
inactive: Potency [1] | Potency [2] | outcome [3] | max response [4] 5.6% | outcome [5] | outcome [6] | outcome [7] | outcome [8] | Potency [9] | Potency [10] | Potency [11] | outcome [12] | Potency [13] | Potency [14] | outcome [15] | Potency [16] | Potency [17] | Potency [19] | outcome [20]

c1ccc2nccnc2c1
inactive: Potency [1] | Potency [2] | outcome [3] | max response [4] 5.36% | outcome [5] | outcome [6] | outcome [7] | outcome [8] | Potency [9] | Potency [10] | Potency [11] | outcome [12] | Potency [13] | Potency [14] | outcome [15] | Potency [16] | Potency [17] | outcome [18] | Potency [19] | outcome [20]

O=C1c2cccc3c2[C@H](CCC3)CN1[C@@H]1CN2CCC1CC2
active: Potency [4] 6.01 µM
inactive: Potency [1] | Potency [2] | outcome [3] | outcome [5] | outcome [6] | outcome [7] | outcome [8] | Potency [9] | Potency [10] | Potency [11] | outcome [12] | Potency [13] | Potency [14] | outcome [15] | Potency [17] | outcome [18] | Potency [19] | outcome [20]

Cc1ccsc1/C=C/C1=NCCCN1C
inactive: Potency [1] | Potency [2] | outcome [3] | max response [4] 2.37% | outcome [5] | outcome [6] | outcome [7] | outcome [8] | Potency [9] | Potency [10] | Potency [11] | outcome [12] | Potency [13] | Potency [14] | outcome [15] | Potency [17] | Potency [19] | outcome [20]

O=C(O)c1ccc(Cl)cc1Cl
inactive: Potency [1] | Potency [2] | outcome [3] | max response [4] 7.46% | outcome [5] | outcome [6] | outcome [7] | outcome [8] | Potency [9] | Potency [10] | Potency [11] | outcome [12] | Potency [13] | Potency [14] | Potency [17] | outcome [18] | Potency [19] | outcome [20]

O=C1c2ccccc2C(=O)C1c1ccccc1
inactive: Potency [1] | Potency [2] | outcome [3] | max response [4] 3.3% | outcome [5] | outcome [6] | outcome [7] | outcome [8] | Potency [9] | Potency [10] | Potency [11] | outcome [12] | Potency [13] | outcome [15] | Potency [16] | Potency [17] | Potency [19] | outcome [20]

CCOCCOC(=O)/C=C/c1ccc(OC)cc1
inactive: Potency [1] | Potency [2] | outcome [3] | max response [4] 4.37% | outcome [5] | outcome [6] | outcome [7] | outcome [8] | Potency [9] | Potency [10] | Potency [11] | outcome [12] | Potency [13] | Potency [14] | Potency [16] | Potency [17] | Potency [19] | outcome [20]
